Test results taken from ChEMBL document CHEMBL1961873, “Compounds: GSK PKIS; Assays: Nanosyn kinase panel” (2012).

Experiments:
[1] = biological target: Dual specificity protein kinase CLK3 (Homo sapiens) (UniProt P49761); conditions: at 1 µM;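 also: each value is the mean inhibition of CLK3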
[2] = biological target: Dual specificity tyrosine-phosphorylation-regulated kinase 1A (Homo sapiens) (UniProt Q13627); conditions: at 0.1 µM
[3] = biological target: Dual specificity tyrosine-phosphorylation-regulated kinase 1A (Homo sapiens) (UniProt Q13627); conditions: at 1 µM
[4] = biological target: Dual specificity tyrosine-phosphorylation-regulated kinase 1B (Homo sapiens) (UniProt Q9Y463); conditions: at 0.1 µM
Dual specificity tyrosine-phosphorylation-regulated kinase 1B (Homo sapiens), sequence (Q9Y463 whole entry, looked up): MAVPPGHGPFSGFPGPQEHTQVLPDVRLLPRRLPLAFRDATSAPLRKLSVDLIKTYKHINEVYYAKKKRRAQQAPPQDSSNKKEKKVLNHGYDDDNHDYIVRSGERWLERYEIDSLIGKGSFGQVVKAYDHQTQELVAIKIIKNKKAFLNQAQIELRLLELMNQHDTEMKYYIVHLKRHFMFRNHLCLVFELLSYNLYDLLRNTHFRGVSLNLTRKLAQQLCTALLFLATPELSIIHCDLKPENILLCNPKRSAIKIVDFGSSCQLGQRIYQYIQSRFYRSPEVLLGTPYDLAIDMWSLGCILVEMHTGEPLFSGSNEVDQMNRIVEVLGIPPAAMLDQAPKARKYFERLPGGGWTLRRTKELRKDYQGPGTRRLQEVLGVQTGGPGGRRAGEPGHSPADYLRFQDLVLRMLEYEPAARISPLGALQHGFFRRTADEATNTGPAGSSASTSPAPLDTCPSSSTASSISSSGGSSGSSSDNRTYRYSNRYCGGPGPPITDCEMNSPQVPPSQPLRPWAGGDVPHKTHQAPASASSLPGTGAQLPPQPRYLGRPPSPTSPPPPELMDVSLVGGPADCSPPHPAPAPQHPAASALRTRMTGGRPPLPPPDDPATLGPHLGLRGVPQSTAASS

[5] = biological target: Dual specificity tyrosine-phosphorylation-regulated kinase 1B (Homo sapiens) (UniProt Q9Y463); conditions: at 1 µM
[6] = biological target: T1, Dual specificity tyrosine-phosphorylation-regulated kinase 2 (Homo sapiens) (UniProt Q92630); conditions: at 0.1 µM
T1 sequence (whole entry): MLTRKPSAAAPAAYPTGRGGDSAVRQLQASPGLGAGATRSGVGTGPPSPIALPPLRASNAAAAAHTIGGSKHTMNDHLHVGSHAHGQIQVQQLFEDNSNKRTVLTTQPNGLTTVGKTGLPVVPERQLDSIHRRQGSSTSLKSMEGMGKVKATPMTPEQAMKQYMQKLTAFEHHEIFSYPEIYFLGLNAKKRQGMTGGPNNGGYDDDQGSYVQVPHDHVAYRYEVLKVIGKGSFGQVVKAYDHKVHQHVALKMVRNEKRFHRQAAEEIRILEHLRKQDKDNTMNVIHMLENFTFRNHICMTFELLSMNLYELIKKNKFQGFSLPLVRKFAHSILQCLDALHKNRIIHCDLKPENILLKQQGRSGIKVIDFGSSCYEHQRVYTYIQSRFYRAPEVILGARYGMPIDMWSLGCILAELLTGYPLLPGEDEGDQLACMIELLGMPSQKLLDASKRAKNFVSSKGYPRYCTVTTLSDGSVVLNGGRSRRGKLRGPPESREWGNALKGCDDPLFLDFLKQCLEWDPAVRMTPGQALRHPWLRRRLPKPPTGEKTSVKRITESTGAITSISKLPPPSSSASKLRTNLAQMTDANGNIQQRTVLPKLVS

[7] = biological target: T1, Dual specificity tyrosine-phosphorylation-regulated kinase 2 (Homo sapiens); conditions: at 1 µM
[8] = biological target: Glycogen synthase kinase-3 alpha (Homo sapiens) (UniProt P49840); conditions: at 0.1 µM
Glycogen synthase kinase-3 alpha (Homo sapiens), sequence (P49840 2-483 limits assumed): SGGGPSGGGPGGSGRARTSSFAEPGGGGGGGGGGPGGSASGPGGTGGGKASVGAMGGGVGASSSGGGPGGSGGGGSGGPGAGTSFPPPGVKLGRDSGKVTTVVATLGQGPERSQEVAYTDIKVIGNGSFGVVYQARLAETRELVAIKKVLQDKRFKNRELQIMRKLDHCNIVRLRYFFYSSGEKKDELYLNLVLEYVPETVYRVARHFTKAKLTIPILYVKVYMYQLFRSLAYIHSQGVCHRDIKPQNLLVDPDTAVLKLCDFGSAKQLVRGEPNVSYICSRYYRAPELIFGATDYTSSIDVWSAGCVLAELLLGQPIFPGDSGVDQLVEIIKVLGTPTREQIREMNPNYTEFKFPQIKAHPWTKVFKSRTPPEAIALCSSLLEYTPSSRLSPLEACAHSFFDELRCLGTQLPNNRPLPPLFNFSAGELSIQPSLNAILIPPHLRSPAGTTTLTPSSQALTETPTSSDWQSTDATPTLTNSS

[9] = biological target: Glycogen synthase kinase-3 alpha (Homo sapiens) (UniProt P49840); conditions: at 1 µM
[10] = biological target: Glycogen synthase kinase-3 beta (Homo sapiens) (UniProt P49841); conditions: at 0.1 µM
Glycogen synthase kinase-3 beta (Homo sapiens), sequence (P49841 whole entry, looked up): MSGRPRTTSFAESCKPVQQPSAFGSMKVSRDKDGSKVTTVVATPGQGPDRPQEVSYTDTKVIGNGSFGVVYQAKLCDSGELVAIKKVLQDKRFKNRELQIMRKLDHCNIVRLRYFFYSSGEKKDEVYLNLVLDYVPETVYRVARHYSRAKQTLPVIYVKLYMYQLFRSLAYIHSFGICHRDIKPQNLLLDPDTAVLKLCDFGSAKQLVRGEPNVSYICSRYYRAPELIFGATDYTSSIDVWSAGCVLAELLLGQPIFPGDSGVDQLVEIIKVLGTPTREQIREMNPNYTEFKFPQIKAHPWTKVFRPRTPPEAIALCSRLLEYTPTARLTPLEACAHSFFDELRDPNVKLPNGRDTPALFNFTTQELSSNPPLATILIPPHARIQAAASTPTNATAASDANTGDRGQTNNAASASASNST

[11] = biological target: Glycogen synthase kinase-3 beta (Homo sapiens) (UniProt P49841); conditions: at 1 µM
[12] = biological target: Homeodomain-interacting protein kinase 1 (Homo sapiens) (UniProt Q86Z02); conditions: at 0.1 µM
Homeodomain-interacting protein kinase 1 (Homo sapiens), sequence (Q86Z02 whole entry, looked up): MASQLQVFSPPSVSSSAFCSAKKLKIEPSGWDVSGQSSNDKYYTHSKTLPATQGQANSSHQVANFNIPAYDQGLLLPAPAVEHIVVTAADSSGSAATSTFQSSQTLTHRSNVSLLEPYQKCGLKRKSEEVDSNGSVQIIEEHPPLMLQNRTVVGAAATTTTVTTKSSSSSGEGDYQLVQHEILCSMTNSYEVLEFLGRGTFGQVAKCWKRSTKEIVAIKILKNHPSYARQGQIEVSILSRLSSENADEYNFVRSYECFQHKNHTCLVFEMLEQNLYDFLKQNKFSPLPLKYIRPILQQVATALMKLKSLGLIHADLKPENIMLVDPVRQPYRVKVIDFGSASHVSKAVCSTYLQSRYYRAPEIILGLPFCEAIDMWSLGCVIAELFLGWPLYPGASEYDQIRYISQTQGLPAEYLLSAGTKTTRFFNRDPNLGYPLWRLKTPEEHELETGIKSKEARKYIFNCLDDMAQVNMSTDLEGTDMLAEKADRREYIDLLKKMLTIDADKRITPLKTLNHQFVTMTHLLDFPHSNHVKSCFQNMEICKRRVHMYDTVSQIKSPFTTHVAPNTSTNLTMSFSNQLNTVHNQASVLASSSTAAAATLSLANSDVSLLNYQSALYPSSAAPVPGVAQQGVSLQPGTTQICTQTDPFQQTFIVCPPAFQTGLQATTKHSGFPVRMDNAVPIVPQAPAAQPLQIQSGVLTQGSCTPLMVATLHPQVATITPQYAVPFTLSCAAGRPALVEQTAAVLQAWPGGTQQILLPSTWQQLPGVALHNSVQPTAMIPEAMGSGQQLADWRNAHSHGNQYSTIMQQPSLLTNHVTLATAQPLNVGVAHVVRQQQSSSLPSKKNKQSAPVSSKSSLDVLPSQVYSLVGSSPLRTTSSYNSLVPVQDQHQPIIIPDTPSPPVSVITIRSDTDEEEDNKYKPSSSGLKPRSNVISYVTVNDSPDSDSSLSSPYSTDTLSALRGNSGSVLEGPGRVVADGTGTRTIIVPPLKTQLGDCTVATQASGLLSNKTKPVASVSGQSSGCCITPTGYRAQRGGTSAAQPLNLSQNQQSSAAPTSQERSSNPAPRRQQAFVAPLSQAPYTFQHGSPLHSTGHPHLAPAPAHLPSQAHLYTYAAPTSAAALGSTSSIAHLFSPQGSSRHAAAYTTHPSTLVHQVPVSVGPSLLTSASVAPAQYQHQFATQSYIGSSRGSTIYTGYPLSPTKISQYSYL

[13] = biological target: Homeodomain-interacting protein kinase 1 (Homo sapiens) (UniProt Q86Z02); conditions: at 1 µM
[14] = biological target: T2, Homeodomain-interacting protein kinase 4 (Homo sapiens) (UniProt Q8NE63); conditions: at 0.1 µM
T2 sequence (whole entry): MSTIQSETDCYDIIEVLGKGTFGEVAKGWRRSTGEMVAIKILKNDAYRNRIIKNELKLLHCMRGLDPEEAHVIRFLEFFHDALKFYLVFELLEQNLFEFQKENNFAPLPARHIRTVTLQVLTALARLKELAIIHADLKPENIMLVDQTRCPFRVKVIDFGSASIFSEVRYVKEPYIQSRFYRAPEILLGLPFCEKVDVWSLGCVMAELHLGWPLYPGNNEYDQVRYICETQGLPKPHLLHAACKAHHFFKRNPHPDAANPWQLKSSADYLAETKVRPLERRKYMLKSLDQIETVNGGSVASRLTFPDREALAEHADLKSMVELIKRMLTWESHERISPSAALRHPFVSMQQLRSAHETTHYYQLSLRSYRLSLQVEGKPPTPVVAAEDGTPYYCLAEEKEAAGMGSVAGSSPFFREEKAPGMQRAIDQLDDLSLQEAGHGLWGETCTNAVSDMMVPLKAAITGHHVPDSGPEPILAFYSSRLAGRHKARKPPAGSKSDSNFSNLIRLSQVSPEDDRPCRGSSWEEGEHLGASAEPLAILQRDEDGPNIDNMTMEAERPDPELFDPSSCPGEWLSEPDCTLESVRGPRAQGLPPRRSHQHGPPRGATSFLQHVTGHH

[15] = biological target: T2, Homeodomain-interacting protein kinase 4 (Homo sapiens); conditions: at 1 µM
[16] = biological target: Mitogen-activated protein kinase 9 (Homo sapiens) (UniProt P45984); conditions: at 0.1 µM
Mitogen-activated protein kinase 9 (Homo sapiens), sequence (P45984 whole entry, looked up): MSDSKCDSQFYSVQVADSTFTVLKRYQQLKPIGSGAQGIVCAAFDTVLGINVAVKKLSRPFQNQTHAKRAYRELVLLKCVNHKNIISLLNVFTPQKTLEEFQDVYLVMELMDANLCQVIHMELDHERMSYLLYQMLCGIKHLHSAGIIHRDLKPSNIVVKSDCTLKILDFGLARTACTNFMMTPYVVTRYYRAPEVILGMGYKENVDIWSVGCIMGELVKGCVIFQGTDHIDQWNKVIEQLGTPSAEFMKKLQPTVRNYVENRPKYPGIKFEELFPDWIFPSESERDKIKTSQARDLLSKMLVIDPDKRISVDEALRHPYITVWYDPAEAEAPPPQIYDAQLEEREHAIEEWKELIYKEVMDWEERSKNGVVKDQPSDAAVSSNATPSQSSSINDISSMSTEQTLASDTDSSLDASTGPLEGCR

[17] = biological target: Mitogen-activated protein kinase 9 (Homo sapiens) (UniProt P45984); conditions: at 1 µM
[18] = biological target: Mitogen-activated protein kinase 1 (Homo sapiens) (UniProt P28482); conditions: at 0.1 µM
Mitogen-activated protein kinase 1 (Homo sapiens), sequence (P28482 whole entry): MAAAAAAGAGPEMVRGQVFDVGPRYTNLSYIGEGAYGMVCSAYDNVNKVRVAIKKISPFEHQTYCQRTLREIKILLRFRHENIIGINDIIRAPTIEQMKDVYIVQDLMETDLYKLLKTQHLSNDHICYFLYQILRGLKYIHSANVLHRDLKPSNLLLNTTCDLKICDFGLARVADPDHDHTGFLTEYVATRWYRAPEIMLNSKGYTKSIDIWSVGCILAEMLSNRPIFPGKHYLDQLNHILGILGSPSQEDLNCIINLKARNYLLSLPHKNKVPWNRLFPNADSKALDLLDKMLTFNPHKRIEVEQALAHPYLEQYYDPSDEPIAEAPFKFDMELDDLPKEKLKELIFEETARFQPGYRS

[19] = biological target: Mitogen-activated protein kinase 1 (Homo sapiens) (UniProt P28482); conditions: at 1 µM
[20] = biological target: Mitogen-activated protein kinase 3 (Homo sapiens) (UniProt P27361); conditions: at 0.1 µM;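 also: each value is a mean inhibition figure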
Mitogen-activated protein kinase 3 (Homo sapiens), sequence (P27361 whole entry): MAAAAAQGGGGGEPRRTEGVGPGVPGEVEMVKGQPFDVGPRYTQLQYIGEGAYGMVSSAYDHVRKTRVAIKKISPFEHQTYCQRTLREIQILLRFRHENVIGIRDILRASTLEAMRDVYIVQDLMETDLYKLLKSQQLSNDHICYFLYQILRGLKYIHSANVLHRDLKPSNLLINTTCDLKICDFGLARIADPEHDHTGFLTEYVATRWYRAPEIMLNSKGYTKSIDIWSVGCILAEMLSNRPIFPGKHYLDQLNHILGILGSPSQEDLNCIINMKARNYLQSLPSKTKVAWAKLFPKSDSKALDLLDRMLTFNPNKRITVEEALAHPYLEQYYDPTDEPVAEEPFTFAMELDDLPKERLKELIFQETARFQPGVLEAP

Dual specificity protein kinase CLK3 (Homo sapiens), sequence (P49761 whole entry, looked up): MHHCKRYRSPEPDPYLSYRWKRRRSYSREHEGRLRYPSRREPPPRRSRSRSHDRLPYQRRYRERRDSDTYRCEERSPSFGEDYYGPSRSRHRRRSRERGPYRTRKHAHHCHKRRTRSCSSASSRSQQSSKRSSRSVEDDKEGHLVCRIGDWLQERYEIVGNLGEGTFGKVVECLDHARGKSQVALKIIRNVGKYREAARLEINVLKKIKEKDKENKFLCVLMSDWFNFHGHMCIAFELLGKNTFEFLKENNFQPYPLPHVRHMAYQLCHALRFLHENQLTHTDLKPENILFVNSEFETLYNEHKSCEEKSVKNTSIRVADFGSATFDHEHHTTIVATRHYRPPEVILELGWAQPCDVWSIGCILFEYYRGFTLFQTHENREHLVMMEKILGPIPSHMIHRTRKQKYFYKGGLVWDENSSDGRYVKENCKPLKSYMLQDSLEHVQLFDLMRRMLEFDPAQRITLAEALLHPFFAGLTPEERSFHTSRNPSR

| Structure (SMILES) | inhibition [1] [%] | inhibition [2] [%] | inhibition [3] [%] | inhibition [4] [%] | inhibition [5] [%] | inhibition [6] [%] | inhibition [7] [%] | inhibition [8] [%] | inhibition [9] [%] | inhibition [10] [%] | inhibition [11] [%] | inhibition [12] [%] | inhibition [13] [%] | inhibition [14] [%] | inhibition [15] [%] | inhibition [16] [%] | inhibition [17] [%] | inhibition [18] [%] | inhibition [19] [%] | inhibition [20] [%] |
| --- | --- | --- | --- | --- | --- | --- | --- | --- | --- | --- | --- | --- | --- | --- | --- | --- | --- | --- | --- | --- |
| N#Cc1c(NC(=O)c2cccc3ccccc23)sc2c1CCCC2 | 1.09 | 1.07 | 4.31 | 0.47 | 1.43 | 1.86 | 2.69 | 5.51 | 6.65 | 3.72 | 6.89 | -2.43 | 1.91 | -1.01 | 2.45 | 6.07 | 25.4 | 2.02 | 3.91 | -0.53 |
| COc1cc2ncn(-c3cc(O[C@@H](C)c4ccccc4Cl)c(C(N)=O)s3)c2cc1OC | 2.08 | 4.47 | 8.19 | -0.84 | 5.29 | 2.62 | 3.36 | 3.02 | 6.38 | 2.25 | 5.97 | -0.99 | 4.95 | 2.88 | 22.1 | 2.45 | 8.24 | 5.66 | 6.55 | 4.78 |
| COc1ccccc1Nc1ncc(-c2ccccc2)o1 | 0.51 | 2.5 | 3.38 | -1.91 | -1.3 | 4.18 | 3.04 | 2.25 | 3.92 | 2.57 | 2.74 | -3.68 | 0.57 | -0.52 | 0.15 | 4.12 | 3.07 | 5.93 | 6.15 | 4.06 |
| CCCN1CCC(Oc2cc(Nc3nc(Nc4cccc(F)c4C(N)=O)c4cc[nH]c4n3)c(OC)cc2Cl)CC1 | 1.7 | 2.64 | 25.9 | 3.49 | 27.1 | -0.2 | 0.67 | 3.45 | 9.53 | 3.22 | 9.38 | 2.76 | 18.8 | 3.27 | 24.8 | 1.29 | 2.98 | 0.93 | 17.9 | 0.36 |
| COc1cccc(-n2ncc3c(N/N=C/c4cccc(F)c4)ncnc32)c1 | -0.14 | 2.01 | 25.9 | -1.44 | 14.9 | 4.29 | 16.8 | 54.5 | 75.2 | 44.7 | 72.7 | -2.11 | 20.6 | 0.87 | 21.3 | 1.23 | 4.69 | 1.94 | 3.29 | 1.61 |
| O=C1NC(=O)C(c2ccc(Cl)cc2)=C1Nc1ccc(Cl)c(C(=O)O)c1 | 4.58 | 3.92 | 17.2 | 3.26 | 8.51 | -2.12 | -1.19 | 21.4 | 72.1 |  |  | 2.13 | 4.29 | 1.76 | 1.98 | 0.98 | 5.72 |  | -5.59 | -1.99 |
| O=C1NC(=O)C(c2cccc(Cl)c2)=C1Nc1ccc(O)c(Cl)c1 | 5.01 | 2.08 | 17.3 | 1.51 | 8.29 | 1 | 0.69 |  |  |  |  | -2.68 | 1.28 | -1.68 | 0.62 | 3.34 | 1.38 | -0.66 | 1.91 | 2.05 |
| Fc1cccc(COc2ccc(Nc3ncnc4cc(-c5ccc[nH]5)sc34)cc2Cl)c1 | -1.03 | -2.81 | -0.45 | -3.77 | -3.25 | 1.57 | 1.07 | -2.13 | 2.99 | -2.64 | 1.92 | -5.52 | -2.5 | -1.95 | 2.7 | 2.73 | 3.15 | 3.5 | 4.2 | 0.89 |
| COc1ccc(-c2nn3ncccc3c2-c2ccnc(Nc3ccc(Cl)c(C(F)(F)F)c3)n2)cc1 | 0.49 | -0.17 | 2.05 | -1.42 | 0.89 | 1.06 | 1.84 | 2.46 | 3.98 | 1.3 | 4.05 | -0.18 | -0.9 | 1.05 | 1.36 | 1.72 | 4.38 | 3.47 | 3.46 | 4.84 |
| Cc1ccc(NC(=O)c2ccnc(N3CCCC3)c2)cc1-c1ccc(C(=O)NCC2CC2)cc1 | -1.68 | 0.13 | 4 | -2.86 | -0.97 | 2.77 | 3.11 | 1.33 | 5.65 | 0.07 | 3.68 | -4.3 | -2.16 | -1.31 | 2.09 | 2.66 | 6.82 | 4.25 | 6.09 | 2.96 |
| CCn1c(-c2nonc2N)nc2cncc(C(=O)N3CCNCC3)c21 | 1.12 | 3.49 | 4.33 | 0.28 | -0.73 | 4.35 | 7.99 | 2.98 | 2.61 | 1.93 | 1.94 | -1.03 | 0.35 | -0.43 | 0.6 | 5.31 | 8.83 | 8.16 | 7.48 | 6.65 |
| Nc1ncnc2occ(-c3ccc(NC(=O)Nc4cccc(C(F)(F)F)c4)cc3)c12 |  | 3.42 | 6.79 | -0.28 | 1.94 | 3.2 | 2.85 | 3.15 | 9.54 | 2.89 | 11 | 5.73 | 37.4 | 67.4 | 78.3 | 3.31 | 14.5 | 4.78 | 6.77 | 4.22 |
| O=C1NC(=O)C(N2CCc3ccccc32)=C1c1ccc(Cl)cc1 | 2.44 | 3.12 | 4.67 | 0.13 | 1.08 | 3.3 | 3.36 | 3.79 | 14 |  |  | 0.01 | 1.33 | -0.41 | 2.92 | 3.51 | 5.32 | 3.12 | 5.91 | 5.26 |
| O=C1Nc2ccc(C(=O)c3ccco3)cc2C1=Cc1cc(Cl)c(O)c(Cl)c1 | 63.8 | 40.5 | 78.3 | 47.4 | 81.5 | 3.34 | 13.4 | 24.5 | 70.1 | 31.1 | 75.8 | 14 | 54.1 | 4.69 | 32.9 | 2.31 | 6.22 | 2.44 | 4.55 | 1.44 |
